Source: PubChem
S1P3 antagonist: antagonists of human S1P3 receptor. AID 485. CHO S1P3 NFAT-BLA reporter, FRET fluorescence, antagonist mode. hit rate 0.27% among 170,000. Q99500. inhibition, % at 4.98 µM;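 active = inhibition above the plate cutoff, the mean inhibition of test wells on that plate plus 3 SD, cut at about 28% in these data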;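 note: cells challenged with S1P at its EC80 of 0.8 µM; blue over green emission ratio from cleaved BLA substrate after 4 h stimulation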
Target sequence (Q99500 whole entry, looked up): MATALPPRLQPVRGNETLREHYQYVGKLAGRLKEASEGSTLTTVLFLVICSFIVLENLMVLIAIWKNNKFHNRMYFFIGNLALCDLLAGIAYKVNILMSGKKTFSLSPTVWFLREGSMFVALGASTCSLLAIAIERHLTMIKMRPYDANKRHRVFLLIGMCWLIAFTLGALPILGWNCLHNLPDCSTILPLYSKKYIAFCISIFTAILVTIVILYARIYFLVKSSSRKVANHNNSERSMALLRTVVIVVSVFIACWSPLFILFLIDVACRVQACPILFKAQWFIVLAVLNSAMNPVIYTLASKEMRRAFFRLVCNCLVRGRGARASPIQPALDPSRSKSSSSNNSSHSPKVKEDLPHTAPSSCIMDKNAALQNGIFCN
Cl transport mod: KCC2 (human) Cl- transport modulation. KCC2 cells, thallium flux FluoZin-2 fluorescence. Q9H2X9. B-score of Tl+ flux slope (higher = more flux/activation; lower = inhibition) at 10 µM. hit rate 2.2% among 190,000;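 active = thallium flux slope and its plate-corrected score both differing from the plate sample mean at a set confidence after two filtering rounds, in either direction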;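 note: slope of fluorescence scaled to starting intensity during 10 to 20 s after thallium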
RAM inhibit: blocks the yeast RAM network; S. cerevisiae dse1pr::URA3 reporter, 5-FOA growth OD615, 2 d; analog-sensitive cbk1-as2 kinase mutant strain; inhibition, % at 50 µM; hit rate 1.8% among 190,000; AID 868;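 active = inhibition above a set limit, 3 SD over mean compound inhibition, cut at about 8.4% in these data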;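 note: inhibition rescues growth on 5-FOA so higher OD means more RAM inhibition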
ROMK primary: human ROMK K+ channel modulation, primary screen. P48048. Tet-inducible ROMK, thallium flux fluorescence; actives lie on both sides. B-score at 10 µM. hit rate 2% among 130,000;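 active = signal ratio slope over the read window, or its plate-corrected B-score, at least 3 SD from the plate mean, either direction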;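 note: B-score of the F/F0 ratio slope over 7 to 12 s after thallium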
Target sequence (P48048 whole entry, looked up): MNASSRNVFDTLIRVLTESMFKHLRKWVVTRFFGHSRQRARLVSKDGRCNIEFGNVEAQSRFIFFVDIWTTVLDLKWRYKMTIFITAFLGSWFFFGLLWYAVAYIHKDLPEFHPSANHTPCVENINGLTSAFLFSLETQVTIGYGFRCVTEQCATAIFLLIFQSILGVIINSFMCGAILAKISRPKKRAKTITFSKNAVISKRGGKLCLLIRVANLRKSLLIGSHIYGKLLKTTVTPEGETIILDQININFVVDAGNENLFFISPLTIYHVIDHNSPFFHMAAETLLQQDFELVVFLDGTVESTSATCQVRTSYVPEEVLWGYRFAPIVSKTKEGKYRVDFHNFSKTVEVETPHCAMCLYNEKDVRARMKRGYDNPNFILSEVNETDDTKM
S1P4 ag: human S1P4 receptor agonism | O95977 | S1P4-expressing cell line, agonist reporter assay | activation, % at 4.98 µM | hit rate 0.35% among 220,000; in the data active = activation above about 11%
S1P4 antag: human S1P4 receptor antagonism; O95977; S1P4-expressing cells, antagonist mode, reporter read-out; inhibition, % at 4.98 µM; hit rate 0.26% among 220,000; AID 1510; in the data active = inhibition above about 29%
KCC2 secondary: confirmation of human KCC2 transport modulators; HEK293-KCC2, thallium flux, FluoZin2 fluorescence; active compounds read high; normalised thallium flux (F/F0 slope) at 10 µM; shares compounds with Cl transport mod; hit rate 15% among 3,700;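 active = thallium flux slope above the same plate's solvent-only control mean plus 3 SD; inconclusive = the two replicate wells disagree; inactive = no significant difference from solvent-only control wells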
KCC2 bumet counter: thallium flux despite bumetanide block in KCC2 cells, secondary assay 3 | AID 1714 | normalized thallium flux at 10 µM | hit rate 49% among 3,700 | HEK293-KCC2 + bumetanide/ouabain, thallium flux FluoZin2; active compounds read high | shares compounds with Cl transport mod;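 active = thallium entry rate above the same plate's blocked-transporter control wells by more than 3 SD; inconclusive = the two repeat wells disagree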;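 note: raw slope of fluorescence over initial fluorescence between 10 and 20 s after thallium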
KCC2 secondary2: KCC2 (human) modulation, second secondary assay; shares compounds with Cl transport mod; HEK293-KCC2, thallium flux FluoZin2 fluorescence; actives lie on both sides; F/F0 rise rate, 10–20 s post-thallium; normalized thallium flux at 10 µM; hit rate 23% among 3,700; AID 1715;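 active = thallium flux slope more than 3 SD above or below the plate's solvent-only control mean, mostly below; inconclusive = the two repeat wells disagreed; inactive = no significant shift from solvent-only controls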
HEK293 Tl flux: counter-screen for KCC2 modulators: effect in parental HEK293 cells; shares compounds with Cl transport mod; thallium flux FluoZin2, ouabain; baseline-ratio fluorescence slope, 10–20 s after thallium; thallium flux rate (normalised fluorescence) at 10 µM; hit rate 46% among 3,700; AID 1716;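 active = thallium flux rate significantly above the same plate's solvent-only control wells, beyond their mean plus 3 SD; inconclusive = the two replicate wells gave conflicting results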
KCC2 retest ouab: KCC2 (human) modulation, ouabain retest; shares compounds with Cl transport mod; HEK293-KCC2, thallium flux FluoZin2 fluorescence; bidirectional: low = inhibitor, high = activator; raw Tl+ flux slope (below DMSO = inhibition, above = activation) at 10 µM; hit rate 48% among 3,700;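 active = thallium flux slope beyond 3 SD from same-plate DMSO control mean in most replicates, usually higher, sometimes lower; inconclusive = repeat tests gave conflicting results; inactive = no significant difference from controls in most replicates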;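 note: slope of initial-normalized fluorescence between seconds 10 and 20 after thallium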
HEK293 Tl flux2: counter-screen for KCC2 modulators: effect in parental HEK293 cells; shares compounds with Cl transport mod; thallium flux FluoZin-2 fluorescence slope; thallium flux slope at 10 µM; hit rate 33% among 3,700; AID 1718;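 active = thallium flux slope above the same plate's solvent-control mean plus 3 SD in both duplicate wells; inconclusive = duplicate wells that disagreed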;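 note: run without ouabain in cells lacking the KCC2 cotransporter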
Large screens that a line does not name were inactive (follow-up assays come after a bar, where shown). Most compounds without a hit are left out; they make up all but 5.1% or so of the library.

CC(Sc1nc(-c2ccccc2)cc(C(F)(F)F)n1)C(=O)N1CCCCC1 (stereo unspecified)	none (no result: S1P3 antagonist, ROMK primary)
CCCC(=O)N(c1ccc(C(=O)O)cc1)c1nc(-c2ccccc2)c(C)s1	none
Cn1nc(-c2ccc(N3CCOCC3)c(NS(=O)(=O)c3ccc(Cl)cc3)c2)c2ccccc2c1=O	Cl transport mod 5.8 (no result: S1P3 antagonist, ROMK primary) | KCC2 secondary inactive | KCC2 bumet counter inactive | KCC2 secondary2 inactive | HEK293 Tl flux inactive | KCC2 retest ouab inactive | HEK293 Tl flux2 inactive
O=C(Nc1cccc(S(=O)(=O)Nc2ccccc2F)c1)c1ccc2ccccc2n1	none
O=C(N/N=C/c1cc(Br)c(Br)s1)c1ccncc1	Cl transport mod 6.51 (no result: ROMK primary) | KCC2 secondary inactive | KCC2 bumet counter 0.0145 | KCC2 secondary2 inactive | HEK293 Tl flux 0.00968 | KCC2 retest ouab inconclusive | HEK293 Tl flux2 inactive
CC1Cc2nc(SCC(=O)Nc3ccc4c(c3)OCO4)n(CCc3ccccc3)c(=O)c2S1 (stereo unspecified)	Cl transport mod -3.97 (no result: ROMK primary) | KCC2 secondary inactive | KCC2 bumet counter inactive | KCC2 secondary2 inactive | HEK293 Tl flux inconclusive | KCC2 retest ouab 0.0171 | HEK293 Tl flux2 inactive
O=C(CNC(=O)c1ccco1)OC(C(=O)c1ccccc1)c1ccccc1 (stereo unspecified)	none (no result: ROMK primary)
CCOC(=O)CC(=O)N/N=C/c1c(N)n(C)c(=O)n(C)c1=O	none
Cc1ccc(S(=O)(=O)N(C)C)cc1[N+](=O)[O-]	none (no result: RAM inhibit)
CCOC(=O)c1ccccc1NC(=O)C1COc2ccccc2O1 (stereo unspecified)	Cl transport mod -5.18 | KCC2 secondary inactive | KCC2 bumet counter inactive | KCC2 secondary2 inactive | HEK293 Tl flux inactive | KCC2 retest ouab inactive | HEK293 Tl flux2 inactive
COC(=O)c1cccnc1NC(=S)NC1CCCCC1	Cl transport mod 121 | KCC2 secondary 0.012 | KCC2 bumet counter 0.13 | KCC2 secondary2 0.098 | HEK293 Tl flux 0.1 | KCC2 retest ouab 0.098 | HEK293 Tl flux2 0.1
O=c1[nH]ncc(N/N=C/c2ccccc2)c1Cl	none (no result: S1P3 antagonist, Cl transport mod) | KCC2 secondary inactive | KCC2 bumet counter 0.0056 | KCC2 secondary2 inactive | HEK293 Tl flux inactive | KCC2 retest ouab inactive | HEK293 Tl flux2 inactive
COc1cccc(-c2nc(SCC(=O)Nc3nc(-c4ccccc4)c(C)s3)[nH]c(=O)c2C#N)c1	none (no result: ROMK primary)
NC(=S)NCc1cccnc1	Cl transport mod 4.76 (no result: ROMK primary) | KCC2 secondary inactive | KCC2 bumet counter inactive | KCC2 secondary2 inactive | HEK293 Tl flux inactive | KCC2 retest ouab inactive | HEK293 Tl flux2 inactive
C=CCNC(=S)Nc1nc2c(cc1C(=O)OCC)COC(C)(C)C2	Cl transport mod 8.52 (no result: RAM inhibit, ROMK primary) | KCC2 secondary inactive | KCC2 bumet counter 0.0224 | KCC2 secondary2 inactive | HEK293 Tl flux 0.0197 | KCC2 retest ouab 0.029 | HEK293 Tl flux2 0.0206
CCOC(=O)C1=C(CC)Nc2ccccc2N/C1=N\S(=O)(=O)c1cc(Br)ccc1Br	Cl transport mod -4.03 | KCC2 secondary inactive | KCC2 bumet counter inconclusive | KCC2 secondary2 0.0236 | HEK293 Tl flux 0.00634 | KCC2 retest ouab 0.0152 | HEK293 Tl flux2 inconclusive
COC(=O)n1c(=S)oc2cc(Cl)ccc21	Cl transport mod 3 (no result: ROMK primary) | KCC2 secondary 0.018 | KCC2 bumet counter 0.023 | KCC2 secondary2 inactive | HEK293 Tl flux 0.015 | KCC2 retest ouab 0.029 | HEK293 Tl flux2 inactive
Cc1ccc(NC(=S)N/N=C/c2ccc([N+](=O)[O-])s2)cc1	Cl transport mod 14.8 | KCC2 secondary 0.0138 | KCC2 bumet counter 0.0467 | KCC2 secondary2 inactive | HEK293 Tl flux inconclusive | KCC2 retest ouab 0.0411 | HEK293 Tl flux2 0.0197
O=C(CSc1nc2cc(Cl)ccc2s1)Nc1cccc(S(=O)(=O)N2CCOCC2)c1	Cl transport mod 3.1 | KCC2 secondary inactive | KCC2 bumet counter 0.0149 | KCC2 secondary2 inactive | HEK293 Tl flux inconclusive | KCC2 retest ouab 0.0263 | HEK293 Tl flux2 inconclusive
CSc1nc(N2CCCC2)c2c(c1C#N)CC(C)(C)OC2	none (no result: S1P3 antagonist)
COc1cccc(CC2(CO)CCCN(Cc3sc(N4CCCC4)nc3Cl)C2)c1 (stereo unspecified)	none (no result: Cl transport mod)
COc1ccc(/C=C/C(=O)c2cc(Br)ccc2O)cc1OC	none
CNc1oc(Cc2cccc3ccccc23)nc1C#N	none (no result: Cl transport mod) | KCC2 secondary inactive | KCC2 bumet counter 0.0082 | KCC2 secondary2 inconclusive | HEK293 Tl flux inactive | KCC2 retest ouab 0.014 | HEK293 Tl flux2 inconclusive
N#C/C(=C\c1ccc(O)c(O)c1)C(=O)NCCCc1ccccc1	none (no result: ROMK primary) | KCC2 secondary inactive | KCC2 bumet counter inactive | KCC2 secondary2 inactive | HEK293 Tl flux inactive | KCC2 retest ouab inconclusive | HEK293 Tl flux2 inactive
CS(=O)(=O)N(CC(=O)N/N=C/c1cccc2c1OCCO2)c1ccccc1Br	none (no result: S1P3 antagonist, ROMK primary)
Cc1cc(=O)oc2c3c4c(cc12)OCCN4CCC3	none (no result: S1P3 antagonist, ROMK primary)
CC(C)n1c(CSCc2ccc(Cl)cc2Cl)n[nH]c1=S	Cl transport mod 9.29 | KCC2 secondary inactive | KCC2 bumet counter 0.0829 | KCC2 secondary2 inactive | HEK293 Tl flux 0.0284 | KCC2 retest ouab 0.0527 | HEK293 Tl flux2 0.0129
